# In the supplement of paper PMC8728848:
# About 410 targets per protein were measured; listed, in parts, are those with the strongest signals and a random draw of the rest.
# Key:
# Experiment in all cases: glycan array binding signal (z-score within array); higher = stronger binding
# Details in all cases: glycan notation: IUPAC condensed, linker removed
# Fuc(a1-2)Gal(b1-4)Glc6S = target: Fuc(a1-2)Gal(b1-4)Glc6S
# Method in brief: (§1)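 Arrays were curated from the Consortium for Functional Glycomics database, 3228 in total, and kept only where the protein sequence was available. Binding is expressed as a within-array Z-score. This score was averaged across arrays of the same protein sequence at different concentrations or buffers and across linkers, and negative values can be read as non-binding.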
# [1] = target: Fuc(a1-2)[Gal(a1-3)]Gal(b1-4)GlcNAc
# Method in brief: as §1
# [2] = target: Fuc(a1-3)[Gal3S(b1-4)]Glc
# Method in brief: as §1
# [3] = target: Gal(b1-3)GalNAc(b1-3)Gal(b1-4)Glc
# Method in brief: as §1
# [4] = target: Gal(b1-3)[Neu5Ac(a2-6)]GalNAc
# Method in brief: as §1
# Gal3S(b1-4)Glc6S = target: Gal3S(b1-4)Glc6S
# Method in brief: as §1
# Gal3S(b1-4)GlcNAc6S = target: Gal3S(b1-4)GlcNAc6S
# Method in brief: as §1
# Gal3S6S(b1-4)GlcNAc6S = target: Gal3S6S(b1-4)GlcNAc6S
# Method in brief: as §1
# Gal4S6S(b1-4)GlcNAc = target: Gal4S6S(b1-4)GlcNAc
# Method in brief: as §1
# Gal6S(b1-4)Glc6S = target: Gal6S(b1-4)Glc6S
# Method in brief: as §1
# GlcA(b1-6)Gal = target: GlcA(b1-6)Gal
# Method in brief: as §1
# [5] = target: GlcNAc(b1-3)Gal(b1-3)GalNAc
# Method in brief: as §1
# [6] = target: GlcNAc(b1-3)[GlcNAc(b1-6)]Gal(b1-4)GlcNAc
# Method in brief: as §1
# [7] = target: GlcNAc(b1-3)[GlcNAc(b1-6)]GlcNAc
# Method in brief: as §1
# [8] = target: GlcNAc(b1-4)Gal(b1-4)GlcNAc
# Method in brief: as §1
# Man(a1-3)[Man(a1-6)]Man = target: Man(a1-3)[Man(a1-6)]Man
# Method in brief: as §1
# [9] = target: Man(a1-3)[Man(a1-6)]Man(a1-6)[Man(a1-3)]Man(b1-4)GlcNAc(b1-4)GlcNAc
# Method in brief: as §1
# [10] = target: Neu5Ac(a2-3)Gal(b1-3)GalNAc
# Method in brief: as §1
# [11] = target: Neu5Ac(a2-3)Gal6S(b1-4)GlcNAc
# Method in brief: as §1
# [12] = target: Neu5Gc(a2-3)Gal(b1-4)[Fuc(a1-4)]GlcNAc
# Method in brief: as §1
binder,measurement,setting,value
"Annexin-A1 (Mus musculus), P10107 (protein) MAMVSEFLKQARFLENQEQEYVQAVKSYKGGPGSAVSPYPSFNVSSDVAALHKAIMVKGVDEATIIDILTKRTNAQRQQIKAAYLQENGKPLDEVLRKALTGHLEEVVLAMLKTPAQFDADELRGAMKGLGTDEDTLIEILTTRSNEQIREINRVYREELKRDLAKDITSDTSGDFRKALLALAKGDRCQDLSVNQDLADTDARALYEAGERRKGTDVNVFTTILTSRSFPHLRRVFQNYGKYSQHDMNKALDLELKGDIEKCLTTIVKCATSTPAFFAEKLYEAMKGAGTRHKALIRIMVSRSEIDMNEIKVFYQKKYGISLCQAILDETKGDYEKILVALCGGN",glycan array binding signal (z-score),Fuc(a1-2)Gal(b1-4)Glc6S,1.79
same,glycan array binding signal (z-score),[1],-0.684
same,glycan array binding signal (z-score),[2],-0.177
same,glycan array binding signal (z-score),[3],-0.151
same,glycan array binding signal (z-score),[4],-0.343
same,glycan array binding signal (z-score),Gal3S(b1-4)Glc6S,3.21
same,glycan array binding signal (z-score),Gal3S(b1-4)GlcNAc6S,1.83
same,glycan array binding signal (z-score),Gal3S6S(b1-4)GlcNAc6S,7.38
same,glycan array binding signal (z-score),Gal4S6S(b1-4)GlcNAc,1.13
same,glycan array binding signal (z-score),Gal6S(b1-4)Glc6S,3.55
same,glycan array binding signal (z-score),GlcA(b1-6)Gal,0.482
same,glycan array binding signal (z-score),[5],-0.049
same,glycan array binding signal (z-score),[6],-0.758
same,glycan array binding signal (z-score),[7],-0.452
same,glycan array binding signal (z-score),[8],-0.318
same,glycan array binding signal (z-score),Man(a1-3)[Man(a1-6)]Man,-0.165
same,glycan array binding signal (z-score),[9],-0.176
same,glycan array binding signal (z-score),[10],-0.573
same,glycan array binding signal (z-score),[11],-0.076
same,glycan array binding signal (z-score),[12],-0.436
